This note sets out measurements from ChEMBL document CHEMBL4513216, “Probing the Open Global Health Chemical Diversity Library for Multistage-Active Starting Points for Next-Generation Antimalarials” (ACS Infect Dis, 2020).

Out of some 69,000 compounds screened, about 8,600 (12%) showed an effect of 50% or more. The entries come from a sample that favours strong results as a whole.

The subject of the experiment is Plasmodium berghei. Description: Screen against P. berghei liver stage (PbLuc), transformed with Luciferase, at 10uM. To be noted: tested at 10 uM. Format: functional, HepG2.
Regarding `Clc1ccc(OCCNCCn2cccn2)cc1`, the INHIBITION turned out to be 9.14%.
For `Cc1cc(C)n(CC2CN(Cc3cccc(C#N)c3)CCO2)n1` (stereo not drawn), the INHIBITION was -8.11%.
As for `Cc1cc(=O)[nH]c(SCC(=O)N(C)CC2Cc3ccccc3CN2C)n1` (stereo not drawn), the INHIBITION was 50.2%.
For `CC[C@@H](c1ccccc1)n1c(C2CC2)n[nH]c1=O` the value was 37.3%; for `O=C(NC[C@]1(O)CCN(Cc2ccsc2)C[C@H]1O)c1c[nH]cn1`, -0.275%.
The result for `CCCS(=O)(=O)N1C[C@@H](OCc2ccncc2)[C@H]2OCCC[C@H]21` reads -7.2%; that for `CN1CCc2[nH]nc(C(=O)N3CCC4(CCCO4)CC3)c2C1`, 71.2%.
For `CCn1nccc1CNC(=O)C1CCCO1` (stereo not drawn) the value was 17%.
As for `CC(C1CCN(Cc2cnn(C)c2C2CC2)CC1)N(C)C` (stereo not drawn), the INHIBITION worked out at 50.7%.
For `CCN(CC)CCCN1CCN(c2nc(C)cnc2C)CC1` the value was 71.1%; for `CCN1CCN(C2CCN(Cc3noc(C4CC4)n3)CC2)C1=O`, 35.9%; for `O=C(NCCn1ccc(-c2ccncc2)n1)C1CC1`, 52.6%.
For `O=C(CCN1CCCN(c2nccs2)CC1)Nc1ccccc1` the value was 15.2%; for `Cc1nc(NC(=O)OC(C)(C)C)sc1C(=O)O`, 46.6%.
With `COCC1CN(C(=O)CNC(C)=O)Cc2ncnn2C1` (stereo not drawn), the INHIBITION is given as 6.8%.
In the case of `c1cncc(Cc2nnc3n2CCN(CC2CCCNC2)CC3)c1` (stereo not drawn), the INHIBITION was 16.3%.
As to `CN(C)C1COC2(CCN(C(=O)c3cccc(Cl)c3)CC2)C1` (stereo not drawn), the INHIBITION amounted to -9.74%.
`Cc1ccc(CN2Cc3ccnn3CC(C(=O)NCC3CC3)C2)o1` (stereo not drawn): the INHIBITION is given as -31%.
The result for `CCN(Cc1cnn(C)c1)C[C@H]1CC[C@@H](Cc2ccc(C)nc2)O1` reads 12.9%.
With `COc1cc(CN2CCCC[C@]3(C)NC(=O)CC[C@H]23)ccc1F`, the INHIBITION was found to be 23.9%.
For `Cc1nc(C)n(CC2CCCN(CC(=O)N3CCCC3)C2)n1` (stereo not drawn) the value was 7.67%; for `COc1cccc(C(=O)N2C[C@@H]3CC[C@H]2CN(Cc2cscn2)C3)c1`, 7.3%.
`Cc1ccc(-c2cn[nH]c2C2CCCN(c3ncccn3)C2)cc1` (stereo not drawn): the INHIBITION came to 27.6%.
The result for `CCN(CC)CC1CCN(C(=O)CCn2cccn2)CC1` reads 17.15%; that for `CN(C)Cc1cc(=O)n2c(n1)CN(Cc1ccco1)CCC2`, 26.5%.
As to `Cn1ncc(N2CCC(CNC3CC(C)(C)CC(C)(C)C3)C2)cc1=O` (stereo not drawn), the INHIBITION is listed as 72.3%.
For `O=C(N[C@@H]1CN(Cc2ccc(F)cc2)C[C@H]1O)c1cscn1` the value was 10%; for `COc1cccc(-c2ccnc(C3CCNCC3)c2)c1`, -23.8%; for `CCn1nc(CNC(=O)C2CCCN(CC(N)=O)C2)c2ccccc21` (stereo not drawn), 67.2%.
The result for `CSc1nc2cc(C)n(CC(N)=O)c2c(=O)n1CC(C)C` reads 42.3%; that for `COC(=O)NCC(=O)NC1(C)CCc2ccccc2C1` (stereo not drawn), 7.3%.
Turning to `Cc1ccc(N2CC(c3nccc(C)n3)C2)nn1`, the INHIBITION stood at 19.64%.
The result for `COc1ccc(N2CCC(N3CCOC(C(F)(F)F)C3)CC2)cc1` (stereo not drawn) reads -25.2%.
For `COc1cccnc1NC(=O)COc1c(C)cccc1C` the value was 36.5%; for `Cn1cc(C(=O)N[C@@H]2CN(Cc3cccnc3)[C@@H]3CCCO[C@@H]32)cn1`, 3.25%; for `COC(=O)CNC(=O)c1cc(-c2ccccc2)nc2ncnn12`, 28.2%.
For `Cc1noc(CN(C)c2nc(-c3ccco3)nc3c2CCN(C)CC3)n1` the value was 28.8%.
On to `CCOc1ncccc1NC(=O)c1cccs1`, for which the INHIBITION stood at -10.9%.
Turning to `CN1CCCN(c2ncnc(N3CCOCC3)c2N)CC1`, the INHIBITION was 32.2%.
As for `CC(=O)N1CCC2(CC1)C(=O)N(CC1CC1)c1ccccc12`, the INHIBITION is 1.56%.
For the compound `CN(C)CC1CN(Cc2nc(-c3ccccn3)no2)CCO1` (stereo not drawn), the INHIBITION was -11.4%.
The result for `Cc1cccc(C(=O)N2CCCCC2c2nc(C)cs2)n1` (stereo not drawn) reads -21.9%; that for `O=C1[C@@H]2CCN(Cc3ccccn3)C[C@@H]2OCCN1c1ccccc1`, 10.1%.
For `Cn1cnnc1C1CCCN(C(=O)c2cc(-c3ccccc3)on2)C1` (stereo not drawn) the value was 60%; for `CN(Cc1nnc2n1CCC2)C(=O)c1ccc2c(c1)OCCO2`, -2.53%.
For `CCN1CC(C(=O)NCc2ccnc(-n3cccn3)c2)CC1=O` (stereo not drawn) the value was -12.33%; for `Cc1nc2c(c(NC(C)C)n1)CCN(Cc1cccnc1)CC2`, 49.7%.
With `CN[C@@H](C)C(=O)N(Cc1cccc(C)c1)Cc1ccccc1OC`, the INHIBITION came out at 34.1%.
The result for `CN1CC2(CCN(C(=O)c3ccc4c(=O)n(C)cnc4c3)C2)OC1=O` (stereo not drawn) reads 88.2%; that for `OC1CCCN(Cc2cn(CC3CCN(C4CCSCC4)CC3)nn2)C1` (stereo not drawn), 18.3%; that for `Cn1ccc2cc(CC3COCCN(C(=O)c4ccccn4)C3)ccc21` (stereo not drawn), 20.055%.
The result for `COc1cc(N2CC[C@@H]3O[C@@H](C(=O)NC(C)C)C[C@@H]32)ncn1` reads -4.32%; that for `COc1cc(C)nc(N2CCN(C(=O)CSC)CC2)n1`, -64.85%.
